Screening results from PubChem BioAssay.
A selection: hits, their analogues and other compounds. The true share with any hit is near 4.7%.
HSF-1 act – HSF-1 activators, primary screen, NIH3T3-HGL cells, MG132 stress, luminescence, single point; activation, % at 9 µM; 300,000 compounds, 1.7% hits; NIH3T3-HGL HSF-1 luciferase reporter, 8 h; 100% = twice DMSO control signal; AID 504408, 2011;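 active = mean replicate activation of at least 50% with a set share of replicates each reaching 50%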;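 also: 0% = median of the neutral control wells and 100% = twice that signal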
HSF1 inh – HSF1 inhibitors in luciferase reporter cells, primary screen, cell-based, NIH3T3, luminescence; NIH3T3-HGL HSE-luciferase, MG132-induced, luminescence 8 h; hits give low values; activity change, negative = inhibition, % at 7.5 µM (by protocol); 300,000 compounds, 0.77% hits; AID 2098, 2009;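 active = more than half of replicate wells show activity change below -50%, luminescence cut by over half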;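 also: luciferase reports HSF-1 transcriptional activity via heat shock element; 0% = median of DMSO wells and -100% = zero luminescence signal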
TROY signal inh – inhibitors of TROY-driven NF-kB signaling, primary screen, Q293 LMP1-TROYcd cells, NF-kB luciferase, uHTS; Q293 LMP1-TROYcd NF-kB luciferase reporter, 4 h; inhibition, % at 10 µM; 360,000 compounds, 0.98% hits; AID 1347056, 2019;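 active = compounds whose plate-normalised and pattern-corrected inhibition of the luciferase reporter signal at the single screening dose is 50% or more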
HSP90 inh – HSP90 inhibitors, primary screen, cell lysate, luminescence | Rabbit reticulocyte lysate, luciferase refolding luminescence, 3 h | 290,000 compounds, 0.91% hits | Heat shock protein HSP 90 (rabbit reticulocyte lysate; luciferase refolding) | AID 1789, 2009 | inhibition, % at 5.6 µM;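 active = inhibition above the screen-wide mean plus 3 SD, computed separately per campaign, cut at about 16% in these data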;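 also: 0% = DMSO wells and 100% = 60 µM geldanamycin wells; inhibitors lower the luminescence because luciferase stays unfolded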
TWEAK Fn14 block – inhibitors of TWEAK-Fn14 signaling, primary screen, luciferase reporter cells, uHTS; TWEAK-stimulated Fn14 reporter cells, luciferase luminescence, 8 h; inhibition, % at 10 µM; 360,000 compounds, 2% hits; in the data active = inhibition above about 50%
EBV LMP1 NFkB – EBV LMP1-driven NF-kappaB luciferase reporter inhibitors, primary screen, cell-based, luminescence, single point. LMP1-induced NF-kappaB luciferase reporter cells. inhibition, % at 12.5 µM. 350,000 compounds, 0.69% hits; in the data active = inhibition above about 41%;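 also: 0% = neutral control wells and 100% = reference inhibitor control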
An asterisk follows results filed as active.

For O=C(CSc1nnc(Cn2nnc3ccccc32)o1)N(Cc1ccc(F)cc1)c1ccccc1 the results were HSF-1 act 42, HSF1 inh 19, TROY signal inh 43, HSP90 inh 2, TWEAK Fn14 block 56* and EBV LMP1 NFkB -1.
`O=C(Nc1ccc2c(c1)OCCO2)C1CCN(S(=O)(=O)c2ccc(Br)s2)CC1` gave HSF-1 act -10, HSF1 inh -4, TROY signal inh 19, HSP90 inh 1, TWEAK Fn14 block 51* and EBV LMP1 NFkB -5.
For COc1cc(OC)cc(C2=Cc3ccccc3C(CC(C)=O)N2c2ccc(C#CC3(O)CCCCC3)cc2)c1 (stereo not given) the results were TROY signal inh 36 and TWEAK Fn14 block 52*.
Screening NS(=O)(=O)c1ccc(Nc2nc(-c3cccc([N+](=O)[O-])c3)cs2)cc1 returned HSF-1 act -8, HSF1 inh -5, TROY signal inh 56*, HSP90 inh -6, TWEAK Fn14 block 36 and EBV LMP1 NFkB -8.
COc1ccc([C@@H]2CC(=O)[C@@H]3CN(S(=O)(=O)c4ccc(C)cc4)[C@H](c4cccc(Cl)c4)C[C@@H]3N2S(=O)(=O)c2ccccc2)cc1 was read as TROY signal inh -1 and TWEAK Fn14 block -4.
For CCOC(=O)c1c(S(=O)(=O)N2CCCC(C(=O)Nc3ncccc3C)C2)c(C)n(C)c1C (stereo not given) the results were HSF-1 act -13, HSF1 inh -9, TROY signal inh -22, HSP90 inh -8, TWEAK Fn14 block 9 and EBV LMP1 NFkB -3.
`CCC(CO)n1c(SCc2cc([N+](=O)[O-])cc3c2OCOC3)nc2ccccc2c1=O` (stereo not given) gave HSF-1 act 56*, HSF1 inh 33, TROY signal inh 21, HSP90 inh 1, TWEAK Fn14 block 6 and EBV LMP1 NFkB 7.
For CCc1cc2c(=O)c(-c3nc4ccccc4n3C)c(C)oc2c(CN(CC)CC)c1O the results were HSF-1 act 5, HSF1 inh -1, TROY signal inh -5, HSP90 inh 2, TWEAK Fn14 block -10 and EBV LMP1 NFkB 5.
For CCCc1c(C(=O)N/N=C/c2ccc3c(c2)OCO3)nnn1-c1nonc1N the results were TROY signal inh -24, TWEAK Fn14 block -26 and EBV LMP1 NFkB -2.
For Cc1ccc(N/C=C/C(=O)c2cccs2)cc1 the results were HSF-1 act -9, HSF1 inh -5, TROY signal inh 55*, HSP90 inh -5, TWEAK Fn14 block 81* and EBV LMP1 NFkB 16.
For O=C(N/N=C/c1cccc([N+](=O)[O-])c1)c1cccs1 the results were HSF-1 act 54*, HSF1 inh 24, TROY signal inh -29, HSP90 inh -6, TWEAK Fn14 block -14 and EBV LMP1 NFkB -12.
For CCOC(=O)Cc1csc(NC(=O)c2ccc(Br)s2)n1 the results were HSF-1 act 0, HSF1 inh 0 and HSP90 inh 16*.
COC(=O)Cc1c(C)c2ccc(OC(=O)c3ccccc3)cc2oc1=O was read as HSF-1 act 61*, HSF1 inh 27, TROY signal inh -17, HSP90 inh 1, TWEAK Fn14 block 2 and EBV LMP1 NFkB -5.
COc1ccc(N2CCN(C(=S)NC(=O)c3cccs3)CC2)c([N+](=O)[O-])c1 was read as HSF-1 act 23, HSF1 inh 21, TROY signal inh 4, HSP90 inh 0, TWEAK Fn14 block -4 and EBV LMP1 NFkB 1.
For Cc1ccc(C(=O)Nc2ccc(N3CCN(S(C)(=O)=O)CC3)cc2)cc1C the results were HSF-1 act 27, HSF1 inh 6, TROY signal inh -41, HSP90 inh 2, TWEAK Fn14 block -18 and EBV LMP1 NFkB -11.
`COc1cc(C=CC(=O)c2cc(OC)c(OC)c(OC)c2)cc(OC)c1OC` gave TROY signal inh -7, TWEAK Fn14 block 65* and EBV LMP1 NFkB 20.
Screening Cn1cc(Cl)c(C(=O)Nc2nc3ccc([N+](=O)[O-])cc3s2)n1 returned HSF-1 act 20, HSF1 inh 12, TROY signal inh -37, HSP90 inh 2, TWEAK Fn14 block -17 and EBV LMP1 NFkB -9.
`Cc1ccc(Nc2nc(Cl)nc3ncn(C)c23)c(C)c1` gave TROY signal inh 6, TWEAK Fn14 block 11 and EBV LMP1 NFkB 5.
For C=C(C)Cn1cnc2cc(C)c(C)cc21 the results were HSF-1 act -1, HSF1 inh -7, TROY signal inh -4, HSP90 inh -4, TWEAK Fn14 block 86* and EBV LMP1 NFkB 5.
Screening COc1ccc(C=CC(=O)c2ccc3cc(OC)c(OC)cc3c2)cc1OC returned TROY signal inh 36, TWEAK Fn14 block 67* and EBV LMP1 NFkB 32.
Screening COc1ccc(-c2cnc(C(O)c3ccccc3)[nH]2)cc1 (stereo not given) returned TROY signal inh 51* and TWEAK Fn14 block 25.
COC(=O)C1=C(C)NC(C)=C(C(=O)OC)C1c1ccc(-c2cccc(Cl)c2Cl)o1 was read as HSF-1 act 53*, HSF1 inh 22, TROY signal inh 5, HSP90 inh 4, TWEAK Fn14 block 13 and EBV LMP1 NFkB -6.
COc1cc(CNc2ccc3[nH]c(=O)[nH]c3c2)ccc1OCc1ccc(F)cc1 was read as HSF-1 act 41, HSF1 inh 21, TROY signal inh -51, HSP90 inh -5, TWEAK Fn14 block 1 and EBV LMP1 NFkB 6.
Cc1ccc2nc(NC(=O)COC(=O)c3ccncc3)sc2c1 was read as HSF-1 act 17, HSF1 inh 12, TROY signal inh -30, HSP90 inh 1, TWEAK Fn14 block -5 and EBV LMP1 NFkB -9.
`CNC(=O)C1CC(=O)N(c2ccc(OCC(=O)N3CCCC3)cc2)C1` (stereo not given) gave HSF-1 act 54*, HSF1 inh 13, TROY signal inh 6, HSP90 inh -3, TWEAK Fn14 block -2 and EBV LMP1 NFkB 2.
`CC(C)c1ccc(N(C(=O)c2csnn2)C(C(=O)NC(C)(C)C)c2ccncc2)cc1` (stereo not given) gave HSF-1 act 66*, HSF1 inh 40, TROY signal inh -51, HSP90 inh -2, TWEAK Fn14 block -14 and EBV LMP1 NFkB -21.
CN(Cc1ccccc1)C(=O)CN1CCN(S(=O)(=O)c2ccccc2F)CC1 was read as TROY signal inh 6, TWEAK Fn14 block -5 and EBV LMP1 NFkB -3.
For CCCCN(CCCC)Cc1cc(=O)oc2ccc3ccccc3c12 the results were TROY signal inh 11 and TWEAK Fn14 block 16.
